TDP1 cell noCPT: qHTS for Inhibitors of human tyrosyl-DNA phosphodiesterase 1 (TDP1): qHTS in cells in absence of CPT; DT40 Tdp1-/- hTDP1 cells, no CPT, ATP luminescence, 48 h; Potency, µM (top dose mostly 46.2 µM), without a hit: at the top dose activity change, negative = growth inhibition, hits mostly inhibitors; 420,000 compounds, 15% hits; AID 686978, 2013; further: potency means the concentration at half of the fitted maximal effect; nearly all actives have a fitted effect of over 55% in size
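Growth kinetics read by CellTiter-Glo luminescence after ≥48 hr at 37 °C. Cells: DT40 Tdp1-/- stably carrying human TDP1, 400 per well, compound exposure in the absence of CPT (DMSO vehicle).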
ALOX12 inh: inhibitors of human 12S-lipoxygenase ALOX12; Potency, µM (highest dose often 108 µM), inactives show at the top dose activity change, negative = inhibition, usual class: inhibitors; purified 12hLO, xylenol orange hydroperoxide absorbance; 580,000 compounds, 1.1% hits; AID 1671190; further: potency means the concentration at half of the fitted maximal effect
Target sequence (P18054 whole entry, looked up): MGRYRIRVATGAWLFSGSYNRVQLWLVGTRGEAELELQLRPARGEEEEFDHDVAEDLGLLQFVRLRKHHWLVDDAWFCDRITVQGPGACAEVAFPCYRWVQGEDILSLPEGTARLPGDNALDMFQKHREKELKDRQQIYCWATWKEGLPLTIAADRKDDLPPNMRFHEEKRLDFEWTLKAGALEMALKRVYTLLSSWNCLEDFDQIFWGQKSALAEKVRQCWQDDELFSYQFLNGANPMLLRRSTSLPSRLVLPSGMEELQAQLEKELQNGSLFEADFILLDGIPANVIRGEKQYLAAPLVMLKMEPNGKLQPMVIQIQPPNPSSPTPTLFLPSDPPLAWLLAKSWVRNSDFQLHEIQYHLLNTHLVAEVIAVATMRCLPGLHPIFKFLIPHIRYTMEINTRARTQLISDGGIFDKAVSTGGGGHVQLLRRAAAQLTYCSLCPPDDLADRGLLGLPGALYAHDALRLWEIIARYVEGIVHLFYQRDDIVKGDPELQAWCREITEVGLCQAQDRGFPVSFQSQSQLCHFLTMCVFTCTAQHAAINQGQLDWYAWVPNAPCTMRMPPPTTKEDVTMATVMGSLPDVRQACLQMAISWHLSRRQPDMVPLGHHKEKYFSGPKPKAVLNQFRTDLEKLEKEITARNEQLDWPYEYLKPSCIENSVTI
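Hydroperoxide product was detected by ferrous iron/xylenol orange as the 573 to 405 nm absorbance ratio. Arachidonic acid at 40 uM (final) was turned over for 30 min at room temperature by 150 nM human 12hLO, pH 7.0 Hepes buffer, after 15 min compound preincubation.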
HT1080 IDH1KD tx: toxicity to HT-1080 IDH1 knockdown cells (counter line); HT-1080 IDH1 knockdown viability, ATP luminescence, 48 h; Potency, µM (titrated, usually from 46.1 µM), without a hit: at the highest dose activity, negative = toxicity, hits mostly cytotoxic; 360,000 compounds, 2% hits;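 further: potency means the concentration at half of the fitted maximal effect; 0% = DMSO wells and -100% = cell-free medium wells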
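After a 2 h attachment period, IDH1KD HT-1080 cells took pin-transferred compound for 48 h at 37 °C; ATP-based luminescence after 10 min room-temperature reagent incubation reported viability.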
TDP1 cell CPT: DT40-hTDP1 cell growth loss with CPT | chicken DT40 Tdp1-/-;hTDP1 cells + 20 nM CPT, ATP luminescence, 48 h | Potency, µM (series often up to 46.2 µM), inactives show top-dose activity change, negative = growth inhibition, usual class: inhibitors | 420,000 compounds, 12% hits | AID 686979; further: potency means the concentration at half of the fitted maximal effect; nearly all actives have a fitted effect of over 55% in size
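Cell growth measured by CellTiter-Glo luminescence after a minimum 48 h, 37 C compound exposure with 20 nM CPT in Tdp1-knockout DT40 cells stably expressing hTDP1, seeded 400/well; qHTS titration format.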
IL-1B inflam inh: inflammasome signaling inhibition, IL-1 beta readout; THP-1 LPS/ATP IL-1B secretion, AlphaLISA, 16 h; active compounds read low; activity change, % at 57.5 µM; 360,000 compounds, 4.7% hits; in the data active means activity change below about -50%; inconclusive means mostly about -30% to -49%
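THP-1 cells pretreated 1 hr with compounds (up to 57.5 uM final), then stimulated with LPS (250 ng/mL final) plus ATP (1.25 mM final); secreted IL-1B measured by AlphaLISA after 16 hr, decreased signal indicating inhibition.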
HT1080NT lethal: kills 2HG-producing HT-1080-NT fibrosarcoma cells. Potency, µM (doses to about 46.1 µM), for inactives: at the highest dose activity, negative = less viability, usual class: cytotoxic. AID 686970. 360,000 compounds, 1.6% hits. HT-1080-NT fibrosarcoma viability, CellTiter-Glo ATP luminescence, 48 h;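 further: NT is the 2HG producing partner of a matched IDH1 knockdown line; potency means the concentration at half of the fitted maximal effect; 0% = DMSO-treated cells and -100% = media-only wells without cells; nearly all actives have a fitted effect of over 55% in size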
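Luminescent CellTiter-Glo readout after 48 hours of compound exposure at 37 degrees C defined viability of HT-1080-NT cells. Activity was normalized to DMSO wells and cell-free media wells; concentration-response curves were fitted and assigned curve classes.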
* = called active by the depositor; ? = inconclusive; . = not tested or not shown; [ ] = dose if it differs, or a comment. The entries come from a sample that favours hits as a whole. Unless noted, the call rests on the fitted dose curve; in most records, active means well fitted curve in the direction sought with a large enough effect; inconclusive means small, poorly fitted or top-dose-only effect, or another doubt; inactive means no such curve, though single readings can be large; an effect the other way counts as inactive or inconclusive. Unless noted, on the % scale 0 is the no-effect control and ±100 the full control effect.

SMILES	TDP1 cell noCPT	ALOX12 inh	HT1080 IDH1KD tx	TDP1 cell CPT	IL-1B inflam inh	HT1080NT lethal
CCOc1ccc(N(C)S(=O)(=O)c2cc(-c3cc(C)no3)ccc2C)cc1	?	-9%	?	?	-19	-15%
Cc1c(Cl)cccc1N(CC(=O)NCCN1CCOCC1)S(=O)(=O)c1ccccc1	.	8%	.	.	.	.
Cc1ccc(Nc2cc(C)c3c(O)cccc3n2)cc1C	15µM*	?	-25%	21µM*	-9	-26%
O=C1CSC(=S)N1Cc1ccccc1	21µM*	-19%	-8%	?	-10	-3%
COc1ccc(S(=O)(=O)N2CCCCC2c2cc(C(=O)Nc3ccc(OC)cc3C)no2)cc1 (stereo not drawn)	18µM*	12%	1%	16µM*	9	-2%
CCCOc1ccc(N2C(=O)CC(SC(=NC)Nc3ccc(F)cc3)C2=O)cc1 (stereo not drawn)	?	-23%	-23%	-20%	21	-12%
CCOc1ccc(CNC(=O)Cn2nc(C)c3sc4ccccc4c3c2=O)cc1	0%	-8%	.	1%	.	.
O=C(NCCNC(=O)Nc1ccc(Cl)cc1)Nc1ccc(Cl)cc1	-9%	13µM*	19%	4%	3	14%
Cc1noc(C)c1S(=O)(=O)N1C[C@@H](Oc2cccnc2)C[C@H]1C(=O)NC1CC1	.	2%	.	.	.	.
O=C(CSc1ncnc2c1cnn2-c1ccccc1)NC1CCCC1	23µM*	22%	6%	18µM*	-9	6%
CCOC(=O)C1CCCN(C(=O)c2ccc3c(c2)N(Cc2ccccc2F)C(=O)c2ccccc2S3=O)C1 (stereo not drawn)	16µM*	-21%	.	?	.	.
COc1cccc(CN2CCCN(S(=O)(=O)c3ccc(Br)cc3)CC2)c1	?	.	-29%	?	-18	-13%
Cc1ccc(CNS(=O)(=O)c2cn(C)c(=O)n(C)c2=O)cc1	-1%	0%	3%	17%	-13	7%
Cc1ccc(Cn2c(=N)c(C(=O)NC3CCCC3)cc3c(=O)n4ccccc4nc32)cc1	6.5µM*	.	20%	10µM*	-7	12%
CC(=O)Nc1cccc(-c2ncc3c(n2)OCCN(CC2CC2)C3=O)c1	.	6%[176 µM]	.	.	.	.
Cc1ccc(/C=C2\SC(N3CCCCC3)=NC2=O)cc1	?	12%	-9%	?	-66*	-10%
Cn1cc(CCC(=O)NCc2cccc(Cl)c2)c2ccccc21	-21%	-27%	-5%	-15%	-22	-18%
COc1ccc(-c2ccnc(-n3ncc(C(=O)NCc4cccnc4)c3C3CC3)n2)cc1F	16µM*	0%	.	-9%[9.04 µM]	.	.
COCCC1(C(=O)O)CCCN(Cc2ccc3c(c2)CC(C)(C)O3)C1 (stereo not drawn)	.	-20%	.	.	.	.
O=C(COc1cccc(-c2noc(-c3ccccc3F)n2)c1)N1CCCC1	.	19%	.	.	.	.
O=C(Nc1ncn(Cc2ccccc2F)n1)c1ccn(COc2ccc(Cl)cc2)n1	.	5%	.	.	.	.
O=C(c1ccccc1)C(CCC(CN1CCOCC1)C(=O)c1ccccc1)CN1CCOCC1 (stereo not drawn)	1.5µM*	?	8.2µM*	0.73µM*	-118*	10µM*
COc1cc(-n2ccnc2SC)c(Cl)cc1Cl	18µM*	0%	-12%	?	12	-7%
CCCCCCCNC(=O)CCNC(=O)c1ccccc1	.	-10%	.	.	.	.
COc1cc(C(=O)Nc2ccc(-c3nc4cc(C)ccc4o3)c(O)c2)cc(OC)c1OC	8.2µM*	21%	-25%[9.24 µM]	12µM*	.	-2%
SMILES	TDP1 cell noCPT	ALOX12 inh	HT1080 IDH1KD tx	TDP1 cell CPT	IL-1B inflam inh	HT1080NT lethal
Cc1oc(-c2nc(C#N)c(N3CCN(C)CC3)o2)cc1S(=O)(=O)N(C)C	.	4%	.	.	.	.
CCCCn1c(-c2cccc3ccccc23)nc2cc3[nH]c(=O)c(C(C)C)nc3cc21	16µM*	1%	-7%	?	-13	-29%
O=C1CC(NNc2ccccc2)C(=O)N1c1ccc(N2CCCCC2)cc1 (stereo not drawn)	?	6.3µM*	-19%	?	-2	-26%
CC(C)(C)C(c1nc2ccccc2[nH]1)n1c(-c2cccc(S(C)(=O)=O)c2)nc2ccccc21 (stereo not drawn)	13µM*	-8%	9%	10µM*	?	2%
Cc1ccc(NC(=O)C2CC(=O)N(c3n[nH]c4cc(Br)ccc34)C2)cc1 (stereo not drawn)	.	1%	.	.	.	.
O=C([C@@H]1C[C@@H](Sc2nc3ccccc3[nH]2)CN1Cc1ccc(Cl)cc1)N1CCN(c2ccccc2F)CC1	21µM*	3%	.	?	.	.
CCCCCC1CCC(c2ccc(-c3ccc(CC)cn3)cc2)CC1 (stereo not drawn)	.	-13%	.	.	.	.
COc1cccc(CNC(=O)Cn2nc3n(c2=O)CCCCC3)c1OC	.	62%	.	.	.	.
Cc1cccc(C)c1NC(=O)C(c1ccccc1)N1CCN(C)CC1 (stereo not drawn)	-24%	0%	24%	-1%	-13	5%
CSc1nnc2c(n1)OC(c1ccc3c(c1)OCO3)N(C(C)=O)c1ccc(Br)cc1-2 (stereo not drawn)	.	-19%	.	.	.	.
CC(C)(C)NC(=S)Nc1cccc(C(F)(F)F)c1	26µM*	?	?	?	-90*	-19%
CCCCCCCCCC1(CC(=O)OCC)SCCN1C(N)=O (stereo not drawn)	15µM*	?	-17%	?	0	-5%
COc1ccccc1N(CN1C(=O)c2ccccc2C1=O)C(=O)c1cccc(C)c1	?	-20%	14%	21µM*	-7	25%
Cc1nnc(NC(=O)CSc2nc3ccccc3o2)s1	?	5%	0%	1%	9	?
S=c1[nH]nc(COc2ccccc2)n1/N=C/C(Cl)=C/c1ccccc1	16µM*	?	?	23µM*	-91*	?
NC(C(=O)O)C1ON=C(Cl)C1O (stereo not drawn)	5.8µM*	?	?	5.8µM*	56	21µM*

Source: PubChem (National Center for Advancing Translational Sciences (NCATS))
